# From PubChem BioAssay (NCATS)
# Inconclusive results are not listed. The source made the active and inactive calls. Calls come from the whole dose curve. Square brackets hold non-standard residues; d marks the D form. Peptide text beside a SMILES is read from it. * marks the point of attachment. Nva = CCC[C@H](N)C(=O)O; Cbz = O=C(OCc1ccccc1)*
# Target: Nucleoprotein (Lymphocytic choriomeningitis virus (strain Armstrong)) (UniProt P09992)
# Experiment: qHTS for Inhibitors of the Functional Ribonucleoprotein Complex (vRNP) of Lymphocytic Choriomeningitis Arenaviruses (LCMV): LCMV Primary Screen - GLuc reporter signal (AID 1347086); note: nearly all actives have a fitted effect of over 70% in size
# Details: LCMV minigenome vRNP cell assay, Gaussia luciferase reporter; series mostly up to 57.5 µM; activity change, negative = inhibition: at the top concentration
# % is set by controls: 0 for no effect and ±100 for the full control effect.
# Nucleoprotein (Lymphocytic choriomeningitis virus (strain Armstrong)), sequence (P09992 whole entry, looked up): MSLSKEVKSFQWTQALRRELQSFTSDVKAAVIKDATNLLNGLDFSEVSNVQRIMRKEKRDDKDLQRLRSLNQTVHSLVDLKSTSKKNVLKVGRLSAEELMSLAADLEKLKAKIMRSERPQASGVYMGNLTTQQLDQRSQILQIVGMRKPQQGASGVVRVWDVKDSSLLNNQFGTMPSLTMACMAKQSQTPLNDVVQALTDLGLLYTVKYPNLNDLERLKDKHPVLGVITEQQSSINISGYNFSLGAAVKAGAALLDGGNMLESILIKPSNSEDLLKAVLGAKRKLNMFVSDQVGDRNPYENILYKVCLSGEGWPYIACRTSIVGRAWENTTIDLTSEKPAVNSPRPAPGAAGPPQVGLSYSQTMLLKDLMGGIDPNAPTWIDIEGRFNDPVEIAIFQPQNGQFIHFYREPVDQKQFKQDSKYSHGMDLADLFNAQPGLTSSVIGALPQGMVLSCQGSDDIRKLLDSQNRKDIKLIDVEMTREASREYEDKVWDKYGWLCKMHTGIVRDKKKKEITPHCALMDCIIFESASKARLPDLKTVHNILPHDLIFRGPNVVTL
row,SMILES,"activity change, negative = inhibition"
1,Cc1cc(NC(=O)Nc2ccc3c(ccn3C)c2)sn1,-2.47% (inactive)
2,O=Nc1c(-c2c(O)[nH]c3cc(Br)ccc23)[nH]c2ccccc12,90.8% (inactive)
3,COc1ccc(CCN(C)CCc2ccc(OC)c(OC)c2)cc1OC,-1.47% (inactive)
4,N#C/C(=C\c1ccc(O)c(O)c1)C(=O)NCCc1ccccc1,1.68% (inactive)
5,Brc1ccc([C@H]2CN3CCSC3=N2)cc1,26.3% (inactive)
6,COc1ccc2ccc(=O)oc2c1CC=C(C)C,25.9% (inactive)
7,CC(C)Cc1ccc([C@H](C)C(=O)O)cc1,6.62% (inactive)
8,COc1c2ccoc2cc2oc(=O)ccc12,4.34% (inactive)
9,CC=C1C2C=C(C)CC1(N)c1ccc(=O)[nH]c1C2 (configuration not stated),11.3% (inactive)
10,Nc1ncnc2c1ncn2C1CCCC1,45% (inactive)
11,O=c1c2ccccc2oc2ccccc12,8.24% [at 115 µM] (inactive)
12,CN(N=O)C(=O)N[C@H]1C(O)OC(CO)[C@@H](O)[C@H]1O (some centres not stated),6.89% (inactive)

# System: not listed separately
# Experiment: Primary qHTS for Huh7 cytotoxicity: counterscreen for inhibitors of MERS-S pseudotyped particle cell entry (AID 1479147)
# Details: cell viability read-out; series mostly up to 57.1 µM; activity change, negative = cytotoxicity: at the top concentration
SMILES,outcome,"activity change, negative = cytotoxicity"
CN(C)CCCC1(c2ccc(F)cc2)OCc2cc(C#N)ccc21 (configuration not stated),inactive,–
COC(=O)[C@H]1[C@H]2C[C@@H]3c4[nH]c5ccccc5c4CCN3C[C@H]2C[C@@H](OC(=O)c2cc(OC)c(OC)c(OC)c2)[C@@H]1OC,inactive,–
CC[C@@]1(O)C[C@H](O[C@H]2C[C@H](N(C)C)[C@H](O[C@H]3C[C@H](O)[C@H](O[C@H]4CCC(=O)[C@H](C)O4)[C@H](C)O3)[C@H](C)O2)c2c(cc3c(c2O)C(=O)c2c(O)cccc2C3=O)[C@@H]1C(=O)OC,inactive,–
CS(=O)(=O)c1ccc(C2=C(c3ccccc3)C(=O)OC2)cc1,–,2.31% (inactive)

# System: not listed separately
# Experiment: Primary qHTS for inhibitors of MERS-S pseudo-typed particle cell entry (AID 1479149); note: nearly all actives have a fitted effect of over 60% in size
# Details: MERS-S pseudotyped particle entry, luciferase; series mostly up to 57.1 µM; activity change, negative = inhibition: at the top concentration; outcome: at the top concentration
SMILES,"activity change, negative = inhibition",outcome
COc1cccc2c1C(=O)c1c(O)c3c(c(O)c1C2=O)C[C@@](O)(C(=O)CO)C[C@@H]3O[C@H]1C[C@H](N)[C@H](OC2CCCCO2)[C@H](C)O1 (some centres not stated),-10.9% (inactive),–
CC[C@@]1(O)C[C@H](O[C@H]2C[C@H](N(C)C)[C@H](O[C@H]3C[C@H](O)[C@H](O[C@H]4CCC(=O)[C@H](C)O4)[C@H](C)O3)[C@H](C)O2)c2c(cc3c(c2O)C(=O)c2c(O)cccc2C3=O)[C@@H]1C(=O)OC,–,inactive
CS(=O)(=O)c1ccc(C2=C(c3ccccc3)C(=O)OC2)cc1,–,inactive

# System: not listed separately
# Experiment: Primary qHTS for Vero E6 cytotoxicity: counterscreen for inhibitors of SARS-S pseudo-typed particle cell entry (AID 1479150)
# Details: cell viability; series mostly up to 57.1 µM; activity change, negative = cytotoxicity: at the top concentration
SMILES,outcome,"activity change, negative = cytotoxicity"
CN(C)CCCC1(c2ccc(F)cc2)OCc2cc(C#N)ccc21 (configuration not stated),inactive,–
COC(=O)[C@H]1[C@H]2C[C@@H]3c4[nH]c5ccccc5c4CCN3C[C@H]2C[C@@H](OC(=O)c2cc(OC)c(OC)c(OC)c2)[C@@H]1OC,inactive,–
COc1cccc2c1C(=O)c1c(O)c3c(c(O)c1C2=O)C[C@@](O)(C(=O)CO)C[C@@H]3O[C@H]1C[C@H](N)[C@H](OC2CCCCO2)[C@H](C)O1 (some centres not stated),–,-17.3% (inactive)
CC[C@@]1(O)C[C@H](O[C@H]2C[C@H](N(C)C)[C@H](O[C@H]3C[C@H](O)[C@H](O[C@H]4CCC(=O)[C@H](C)O4)[C@H](C)O3)[C@H](C)O2)c2c(cc3c(c2O)C(=O)c2c(O)cccc2C3=O)[C@@H]1C(=O)OC,–,0.503% (inactive)
CS(=O)(=O)c1ccc(C2=C(c3ccccc3)C(=O)OC2)cc1,inactive,–

# System: not listed separately
# Experiment: Confirmatory qHTS for VERO E6 Cytotoxicity Assay: Counterscreen for SARS-CoV-2 CPE Assay (AID 1508605); note: nearly all actives have a fitted effect of over 60% in size; note: potency is the fitted concentration of half-maximal effect
# Details: cell viability luminescence; series mostly up to 20 µM; activity change, negative = cytotoxic: at the top concentration
SMILES,Potency,"activity change, negative = cytotoxic"
CCC[C@@H](C=O)NC(=O)[C@H](CC(C)C)NC(=O)[C@H](CC(C)C)NC(=O)OCc1ccccc1 (Cbz-Leu-Leu-[Nva]-aldehyde),0.714 µM (active),–
Cc1c(CCOc2ccc(C(=O)O)cc2)c2cc(Cl)ccc2n1C(c1ccccc1)c1ccccc1,12.6 µM (active),–
COC(=O)[C@H]1[C@H]2C[C@@H]3c4[nH]c5ccccc5c4CCN3C[C@H]2C[C@@H](OC(=O)c2cc(OC)c(OC)c(OC)c2)[C@@H]1OC,–,-21.4% (inactive)

# System: not listed separately
# Experiment: Cytotoxicity counterscreen for inhibitors of SARS-CoV-2 cell entry (AID 1645845); note: nearly all actives have a fitted effect of over 50% in size; note: potency is the fitted concentration of half-maximal effect
# Details: cell viability (SARS-CoV-2 entry assay cells); series mostly up to 57.1 µM; activity change, negative = cytotoxicity: at the top concentration; outcome: at the top concentration
# Procedure, shortened: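 Expi293F/hACE2 cells seeded overnight; cpd pin-transferred in DMSO, 1 h preincubation, + media, 48 h 37 C 5% CO2; ATPLite 1step luminescence; normalized to cells and no cells.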
SMILES,outcome,"activity change, negative = cytotoxicity",Potency
COc1cc(C[C@@H](CO)[C@H](CO)Cc2ccc(O)c(OC)c2)ccc1O,inactive,–,–
CC1=C(C(=O)Nc2cc3cn[nH]c3cc2F)C(c2ccc(Cl)cc2F)N=C(c2ccnc(Cl)c2)N1 (configuration not stated),–,-12.5% (inactive),–
NC(=O)c1noc([C@H](CCCC2CCCCC2)CC(=O)NO)n1,–,1.51% (inactive),–
N#Cc1cc(NC(=O)Nc2nnc(-c3ccncc3)s2)ccc1-c1cn[nH]c1,inactive,–,–
COc1cc(NC(=O)c2ccc(-c3ccc(Cl)cc3)o2)cc(OC)c1,–,3.96% (inactive),–
Cc1c(CCOc2ccc(C(=O)O)cc2)c2cc(Cl)ccc2n1C(c1ccccc1)c1ccccc1,–,1.48% (inactive),–
CN(C)CCCC1(c2ccc(F)cc2)OCc2cc(C#N)ccc21 (configuration not stated),–,-4.28% (inactive),–
COC(=O)[C@H]1[C@H]2C[C@@H]3c4[nH]c5ccccc5c4CCN3C[C@H]2C[C@@H](OC(=O)c2cc(OC)c(OC)c(OC)c2)[C@@H]1OC,inactive,–,–
CCCCOc1c(C(=O)c2c(F)cc(C)cc2F)cnc2n[nH]cc12,–,-23.6% (inactive),–
Nc1nc(OCc2ccccc2)c2[nH]cnc2n1,inactive,–,–
NC[C@H]1O[C@H](O[C@@H]2[C@@H](O)[C@@H](O[C@H]3O[C@H](CO)[C@@H](O)[C@H](N)[C@@H]3O)[C@H](N)C[C@@H]2N)[C@H](O)[C@@H](O)[C@H]1O,–,-0.0452% (inactive),–
COc1cccc2c1C(=O)c1c(O)c3c(c(O)c1C2=O)C[C@@](O)(C(=O)CO)C[C@@H]3O[C@H]1C[C@H](N)[C@H](OC2CCCCO2)[C@H](C)O1 (some centres not stated),–,–,12.6 µM (active)
CCOC(=O)C1=C(C)NC2=C(C(=O)CC(C)(C)C2)C1c1ccc(-c2ccccc2)cc1 (configuration not stated),–,-21.7% (inactive),–
CC[C@@]1(O)C[C@H](O[C@H]2C[C@H](N(C)C)[C@H](O[C@H]3C[C@H](O)[C@H](O[C@H]4CCC(=O)[C@H](C)O4)[C@H](C)O3)[C@H](C)O2)c2c(cc3c(c2O)C(=O)c2c(O)cccc2C3=O)[C@@H]1C(=O)OC,inactive,–,–
CS(=O)(=O)c1ccc(C2=C(c3ccccc3)C(=O)OC2)cc1,–,–,inactive
